MITF primary = blocks human microphthalmia-associated transcription factor; AID 1259374; O75030; AlphaScreen MITF homodimerization, bead proximity signal; 650,000 compounds, 0.91% hits; inhibition, % at 2.6 µM; in the data active means inhibition above about 50%;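 further: 0% = vehicle wells with protein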
TEAD-YAP inh = TEAD-YAP interaction inhibition; HEK-TIYL cells, TEAD-Gal4/YAP UAS-luciferase luminescence; inhibition, % at 9.12 µM; 640,000 compounds, 1.4% hits; AID 1259422; in the data active means inhibition above about 32%;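 further: 0% = median of test compound wells and 100% = reference inhibitor wells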
FBW7 activator = human FBW7 E3 ligase activation, primary screen. Q969H0. AlphaScreen FBW7–phospho-cyclin E peptide binding, activator screen. normalized activity (activation), % at 26.1 µM. 650,000 compounds, 0.13% hits; in the data active means normalized activity above about 1.9%;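 further: purified mutant Fbw7 with reduced substrate affinity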
Target sequence (Q969H0 whole entry, looked up): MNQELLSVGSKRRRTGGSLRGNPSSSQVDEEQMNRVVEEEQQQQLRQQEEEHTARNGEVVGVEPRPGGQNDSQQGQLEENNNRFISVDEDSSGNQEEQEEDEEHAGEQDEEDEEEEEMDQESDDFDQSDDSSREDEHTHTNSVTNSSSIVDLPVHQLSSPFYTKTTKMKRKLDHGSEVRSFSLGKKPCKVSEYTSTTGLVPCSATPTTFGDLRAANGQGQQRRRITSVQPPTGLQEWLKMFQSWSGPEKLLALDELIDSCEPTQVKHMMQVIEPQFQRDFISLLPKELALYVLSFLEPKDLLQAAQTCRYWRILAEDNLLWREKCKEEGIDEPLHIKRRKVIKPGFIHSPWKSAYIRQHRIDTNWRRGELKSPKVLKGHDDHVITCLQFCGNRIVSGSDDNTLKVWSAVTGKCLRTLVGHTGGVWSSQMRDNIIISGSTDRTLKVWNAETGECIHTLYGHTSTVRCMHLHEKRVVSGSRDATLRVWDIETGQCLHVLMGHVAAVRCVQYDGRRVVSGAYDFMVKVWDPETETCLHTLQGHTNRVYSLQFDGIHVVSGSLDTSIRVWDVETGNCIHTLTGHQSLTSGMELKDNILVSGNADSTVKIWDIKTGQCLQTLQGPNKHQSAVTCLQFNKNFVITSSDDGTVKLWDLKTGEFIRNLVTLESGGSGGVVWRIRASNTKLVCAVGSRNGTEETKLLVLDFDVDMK
GPR151 ag = activators of human GPR151; Q8TDV0; PathHunter beta-arrestin GPR151 cells, luminescence; activation, % at 11.2 µM; 650,000 compounds, 1% hits; in the data active means activation above about 4.9%;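 further: 0% = median of compound wells and 100% = cells with positive control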
MITF inh conf = human MITF inhibition, confirmation; shares compounds with MITF primary; inhibition, % at 2.6 µM; 4,700 compounds, 16% hits; AlphaScreen MITF homodimerization, biotin/His-MITF beads;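 active means inhibition above a cutoff derived from the DMSO control wells, cut at about 28% in these data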;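 further: 0% = MITF dimer wells with DMSO only; inhibitors lower the bead chemiluminescence by keeping MITF from dimerizing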
AlphaScreen DR = optically interferes with AlphaScreen signal in dose response; shares compounds with MITF primary; AlphaScreen optical interference counterscreen, cell-free; IC50, µM; 480 compounds, 6% hits; AID 1259373; call rule not given here
AS interf ctr = counter-screen: compounds optically interfering with AlphaScreen | shares compounds with MITF primary | LysRS AlphaScreen counterscreen, signal interference, triplicate | inhibition, % at 2.6 µM | 4,700 compounds, 7.6% hits | AID 1259376;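 active means inhibition above a cutoff derived from the DMSO control wells, cut at about 30% in these data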
* hit, by the source's call. The list is not random: actives were taken first. Their share in the collection is about 3.5%.

Results for O=C1N[C@H](Cc2ccccc2)C(=O)N2CCN(C(=O)c3ccccc3)C[C@H]12 ?
MITF primary: 3; TEAD-YAP inh: 5; FBW7 activator: 0; GPR151 ag: 0

How did N#C/C(=C\c1ccc(-c2ccccc2C(=O)O)o1)C(=O)NCc1ccco1 do in these assays?
MITF primary: 76*; TEAD-YAP inh: -3; FBW7 activator: -1; GPR151 ag: -1; MITF inh conf: 64*; AlphaScreen DR: >6.5; AS interf ctr: -5

How did COCCNc1ccc2ncc(-c3ccccc3)n2n1 do in these assays?
MITF primary: 17; TEAD-YAP inh: 6; FBW7 activator: 0; GPR151 ag: 0

Results for CCOc1ccccc1CNCCNC(=O)c1cccs1 ?
MITF primary: 19; TEAD-YAP inh: 4; FBW7 activator: 0; GPR151 ag: 0

Results for Clc1ccc(CN2CCN(Cc3ccco3)CC2)cc1 ?
MITF primary: 86*; TEAD-YAP inh: -8; FBW7 activator: 0; GPR151 ag: 1; MITF inh conf: 13; AS interf ctr: 12

What do the screens show for `CCCCNCCCOc1ccc(OCC)cc1`?
MITF primary: 51*; TEAD-YAP inh: 7; FBW7 activator: 0; GPR151 ag: 0; MITF inh conf: 7; AS interf ctr: 6

How did O=C(CN1CCN(Cc2cn3ccccc3n2)CC1)c1ccco1 do in these assays?
MITF primary: 54*; TEAD-YAP inh: 1; FBW7 activator: 0; GPR151 ag: 1; MITF inh conf: 11; AS interf ctr: 18

How did O=C(c1ccc(F)cc1)N1CCN(Cc2cccnc2)CC1 do in these assays?
MITF primary: 72*; TEAD-YAP inh: 1; FBW7 activator: 0; GPR151 ag: -1; MITF inh conf: 8; AS interf ctr: 6

How did CC[C@H](C)[C@@H]1NC(=O)[C@H]2CN(C(=O)NC3CCCCC3)CCN2C1=O do in these assays?
MITF primary: 74*; TEAD-YAP inh: 0; FBW7 activator: 0; GPR151 ag: 2; MITF inh conf: 70*; AlphaScreen DR: >6.5; AS interf ctr: -11

What do the screens show for `COc1cc(CN2CCN(Cc3ccc4ccccc4c3)CC2)cc(OC)c1OC`?
MITF primary: 60*; TEAD-YAP inh: 0; FBW7 activator: 0; GPR151 ag: 2; MITF inh conf: 14; AS interf ctr: 23

Results for O=C(CN1CCc2ccccc2C1)Nc1ccc(C(=O)N2CCCCC2)cc1 ?
MITF primary: 60*; TEAD-YAP inh: -16; FBW7 activator: 0; GPR151 ag: 2; MITF inh conf: 11; AS interf ctr: 19

What do the screens show for `Cc1cnc(Nc2ccc(-n3ccnc3)cc2)nc1N`?
MITF primary: 6; TEAD-YAP inh: -4; FBW7 activator: 0; GPR151 ag: 0

Results for c1ccc(CSc2ccc(-c3ccccn3)nn2)nc1 ?
MITF primary: 86*; TEAD-YAP inh: -10; FBW7 activator: -2; GPR151 ag: -2; MITF inh conf: 96*; AS interf ctr: 100*

What do the screens show for `CCN1CCN(CCCOc2ccc(C)cc2I)CC1`?
MITF primary: 57*; TEAD-YAP inh: -5; FBW7 activator: 0; GPR151 ag: -1; MITF inh conf: 6; AS interf ctr: 16

What do the screens show for `O=C(COc1ccccc1F)Nc1cc(-c2ccccc2)nn1CCO`?
MITF primary: -3; TEAD-YAP inh: -10; FBW7 activator: 0; GPR151 ag: 0

What do the screens show for `O=C(NCC1Cc2cccc(-c3ncccn3)c2O1)c1cc(F)c(F)cc1F` (stereo unspecified)?
MITF primary: 25; TEAD-YAP inh: 0; FBW7 activator: 0; GPR151 ag: -1

How did COc1ccccc1NCC(=O)N/N=C/c1ccccc1O do in these assays?
MITF primary: 11; TEAD-YAP inh: 1; FBW7 activator: 0; GPR151 ag: 0

What do the screens show for `O=C(CCSCCc1ccccn1)Nc1cccc([N+](=O)[O-])c1`?
MITF primary: 4; TEAD-YAP inh: -2; FBW7 activator: 0; GPR151 ag: 0

Results for O=C(Nc1c2c(nn1-c1ccc(Cl)cc1)CSC2)c1cc([N+](=O)[O-])ccc1Cl ?
MITF primary: 7; TEAD-YAP inh: 6; FBW7 activator: 0; GPR151 ag: 1

Results for N#CCCn1cc(CNCc2ccccc2)c(-c2ccccc2)n1 ?
MITF primary: 54*; TEAD-YAP inh: 4; FBW7 activator: 0; GPR151 ag: 2; MITF inh conf: 14; AS interf ctr: 13

How did COc1cc(OC)c(OC)cc1CN(CCCN(C)C)CCCN(C)C do in these assays?
MITF primary: 54*; TEAD-YAP inh: 2; FBW7 activator: 0; GPR151 ag: 1; MITF inh conf: -10; AS interf ctr: -3

Results for O=C(c1cccnc1)N1CCN(C2CCCC2)CC1 ?
MITF primary: 64*; TEAD-YAP inh: -2; FBW7 activator: 0; GPR151 ag: 0; MITF inh conf: 1; AS interf ctr: 8

Results for CN1CCN(C(=O)CN2C(=O)/C(=C/c3ccccc3Cl)SC2=S)CC1 ?
MITF primary: 13; TEAD-YAP inh: 2; FBW7 activator: 0; GPR151 ag: 0

What do the screens show for `CCc1sc(NC(=O)CS(=O)(=O)Cc2ccccc2)nc1-c1ccccc1`?
MITF primary: 2; TEAD-YAP inh: -1; FBW7 activator: 1; GPR151 ag: -1

How did COc1cc(Br)c(C2CC(=O)Nc3ccc4ccccc4c32)cc1OC (stereo unspecified) do in these assays?
MITF primary: 15; TEAD-YAP inh: 1; FBW7 activator: 0; GPR151 ag: 0

Results for COc1cccc(C(=O)c2oc3ccc(N)cc3c2C)c1 ?
MITF primary: 2; TEAD-YAP inh: -1; FBW7 activator: 0; GPR151 ag: 2

How did COc1cccc2cc(-c3csc(Nc4cccc(F)c4)n3)c(=O)oc12 do in these assays?
MITF primary: 55*; TEAD-YAP inh: -6; FBW7 activator: 0; GPR151 ag: -1; MITF inh conf: 13; AS interf ctr: 19

How did CCOC(=O)C1=C(C)N=c2s/c(=C\c3ccc(-c4ccc(Cl)cc4)o3)c(=O)n2C1c1ccc(OC)cc1OC (stereo unspecified) do in these assays?
MITF primary: -9; TEAD-YAP inh: -10; FBW7 activator: 0; GPR151 ag: 1

What do the screens show for `COc1ccc(CNC(=O)CN(C)S(=O)(=O)c2cc(Br)cnc2N)cc1`?
MITF primary: 11; TEAD-YAP inh: 3; FBW7 activator: 0; GPR151 ag: 2

What do the screens show for `COc1ccc(CN2CCN(Cc3c[nH]c4ccccc34)CC2)c(OC)c1`?
MITF primary: 58*; TEAD-YAP inh: 6; FBW7 activator: 0; GPR151 ag: 0; MITF inh conf: 9; AS interf ctr: 9
